Data as given in PubChem BioAssay (EPA / NIEHS).
Active and inactive are the calls of the source. Rule for the calls: active = hit-call score of the fitted dose curve at least 0.9, where 1 is the maximum; inactive = score below 0.9.

Experiments:
[1] = ATG_CRE_CIS: Attagene CIS-FACTORIAL HepG2 Assay for human cAMP Responsive Element (CRE) binding protein 3 (AID 2282926); settings: HepG2 CRE cis-reporter, Attagene multiplexed mRNA; actives raise or lower the signal
Summary of the method: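 We dosed HepG2 cells bearing multiple cis-promoter reporter units for 24 h and measured reporter mRNA by RT-PCR with capillary electrophoresis detection. Bidirectional concentration-response fitting used DMSO as negative control.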

[2] = target: CCAAT/enhancer-binding protein beta (Homo sapiens) (UniProt P17676); experiment: ATG_C_EBP_CIS: Attagene CIS-FACTORIAL HepG2 Assay for human CCAAT/Enhancer Binding Protein (C/EBP) beta (AID 2282927); settings: HepG2 Attagene cis-factorial transcription factor reporter; actives raise or lower the signal
Summary of the method: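 Changes in reporter mRNA, rather than exogenous chimeric receptor activity, reflect native C/EBP signalling in transfected HepG2 cells dosed for 24 h; transcripts are detected by RT-PCR and capillary electrophoresis.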

[3] = ATG_CMV_CIS: Attagene CIS-FACTORIAL HepG2 Assay for human CMV (Internal Marker) (AID 2282928); settings: HepG2 CMV promoter reporter, transcription factor profiling; actives raise or lower the signal;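 note: endpoint acts as a background internal control marker rather than a target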
Summary of the method: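 After transient transfection of HepG2 with reporter transcription units driven by cis-regulatory promoters, cells receive test chemical for 24 h. Labeled reporter amplicons, digested with HpaI, are sized and quantified by capillary electrophoresis against DMSO.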

[4] = ATG_DR4_LXR_CIS: Attagene CIS-FACTORIAL HepG2 Assay for human Liver X Receptor (LXR), DR4 submotif (AID 2282929); settings: HepG2 Attagene DR4 cis-reporter, mRNA transcription; actives raise or lower the signal
Summary of the method: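 Cells were transfected with multiple reporter transcription units, exposed to chemicals for 24 hours, then lysed for RNA. Reporter mRNA induction was measured by RT-PCR with capillary electrophoresis detection and fitted in both directions relative to DMSO.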

[5] = target: Aryl hydrocarbon receptor (Homo sapiens) (UniProt P35869); experiment: ATG_Ahr_CIS: Attagene CIS-FACTORIAL HepG2 Assay for human Aryl Hydrocarbon Receptor (Ahr) (AID 2282930); settings: HepG2 AhR cis-factorial reporter transcription; actives raise or lower the signal
Summary of the method: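 HepG2, transient MRTU (cis) transfection, 24 h exposure. RNA → cDNA → PCR → 6-FAM primer extension → HpaI 2 h 37 C → CE. Fit: bidirectional, DMSO baseline.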

[6] = ATG_AP_1_CIS: Attagene CIS-FACTORIAL HepG2 Assay for human Activator Protein 1 (AP-1) (AID 2282931); settings: HepG2 Attagene cis-factorial AP-1 reporter mRNA; actives raise or lower the signal
Summary of the method: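 Endogenous transcription-factor activity in human HepG2 liver cells is read through a cis-promoter reporter transcript, sampled 24 h after dosing. Detection uses RT-PCR with capillary electrophoresis; values come from bidirectional fitting relative to DMSO.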

[7] = ATG_AP_2_CIS: Attagene CIS-FACTORIAL HepG2 Assay for human Activator Protein 2 (AP-2) (AID 2282932); settings: HepG2 AP-2 cis-reporter, Attagene transcription factor profiling; actives raise or lower the signal
Summary of the method: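 Step one: transient transfection of HepG2 with reporter transcription units. Step two: 24 h chemical exposure. Step three: RNA extraction, RT-PCR, labelled fragment analysis by capillary electrophoresis; DMSO serves as baseline.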

[8] = target: Retinoic acid receptor alpha (Homo sapiens) (UniProt P10276); experiment: ATG_DR5_RAR_CIS: Attagene CIS-FACTORIAL HepG2 Assay for human Retinoic Acid Receptor Alpha (RARE), DR5 submotif (AID 2282934); settings: HepG2 Attagene cis-factorial RARE DR5 reporter, mRNA; actives raise or lower the signal;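 for AC50: reporter responds to endogenous RAR alpha beta and gamma in HepG2 not RARA alone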
Summary of the method: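 HepG2, transient cis-reporter transfection, 24 h exposure. mRNA readout: RT-PCR, FAM label, HpaI cut, capillary electrophoresis. DMSO baseline, gain/loss fitting.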

[9] = target: Transcription factor E2F1 (Homo sapiens) (UniProt Q01094); experiment: ATG_E2F_CIS: Attagene CIS-FACTORIAL HepG2 Assay for human E2F Transcription Factor 1 (AID 2282935); settings: HepG2 Attagene cis-reporter, E2F reporter RNA transcripts; actives raise or lower the signal
Summary of the method: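 Total RNA from 24 h-treated, reporter-transfected HepG2 cells undergoes DNase I treatment, oligo(dT) reverse transcription, PCR and 6-FAM primer extension before capillary electrophoresis.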

[10] = ATG_BRE_CIS: Attagene CIS-FACTORIAL HepG2 Assay for human Bone Morphogenetic Protein (BMP) Response Element (BRE) (AID 2282933); settings: HepG2 BMP response element reporter, Attagene transcription factor profiling; actives raise or lower the signal
Summary of the method: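 Gain- or loss-of-signal was derived by bidirectional fitting against DMSO controls. The signal came from reporter mRNA, measured by RT-PCR and capillary electrophoresis, in HepG2 cells transiently carrying multiple reporter units and dosed for 24 h.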

Measured: AC50

CCAAT/enhancer-binding protein beta (Homo sapiens), sequence (P17676 whole entry, looked up): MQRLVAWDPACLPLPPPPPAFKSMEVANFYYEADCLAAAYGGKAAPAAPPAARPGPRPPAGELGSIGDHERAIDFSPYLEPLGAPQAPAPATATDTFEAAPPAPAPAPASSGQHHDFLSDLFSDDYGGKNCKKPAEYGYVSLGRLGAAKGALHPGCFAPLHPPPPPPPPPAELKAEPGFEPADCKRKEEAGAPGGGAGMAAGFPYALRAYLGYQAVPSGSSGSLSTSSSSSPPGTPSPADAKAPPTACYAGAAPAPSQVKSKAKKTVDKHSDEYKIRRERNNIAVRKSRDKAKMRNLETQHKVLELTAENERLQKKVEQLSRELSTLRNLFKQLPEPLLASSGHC
Transcription factor E2F1 (Homo sapiens), sequence (Q01094 whole entry, looked up): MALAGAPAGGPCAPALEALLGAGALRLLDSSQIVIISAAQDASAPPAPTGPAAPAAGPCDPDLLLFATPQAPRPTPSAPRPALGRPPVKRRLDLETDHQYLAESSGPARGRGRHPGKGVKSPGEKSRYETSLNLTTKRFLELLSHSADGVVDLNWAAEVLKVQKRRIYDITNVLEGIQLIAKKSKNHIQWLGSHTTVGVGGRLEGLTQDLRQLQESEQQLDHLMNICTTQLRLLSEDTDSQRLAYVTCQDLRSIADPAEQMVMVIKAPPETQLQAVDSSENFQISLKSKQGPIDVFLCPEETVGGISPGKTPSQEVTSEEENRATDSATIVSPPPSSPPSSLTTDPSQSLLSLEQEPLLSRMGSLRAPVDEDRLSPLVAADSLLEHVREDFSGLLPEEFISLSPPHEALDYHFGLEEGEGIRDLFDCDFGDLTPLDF
Retinoic acid receptor alpha (Homo sapiens), sequence (P10276 whole entry, looked up): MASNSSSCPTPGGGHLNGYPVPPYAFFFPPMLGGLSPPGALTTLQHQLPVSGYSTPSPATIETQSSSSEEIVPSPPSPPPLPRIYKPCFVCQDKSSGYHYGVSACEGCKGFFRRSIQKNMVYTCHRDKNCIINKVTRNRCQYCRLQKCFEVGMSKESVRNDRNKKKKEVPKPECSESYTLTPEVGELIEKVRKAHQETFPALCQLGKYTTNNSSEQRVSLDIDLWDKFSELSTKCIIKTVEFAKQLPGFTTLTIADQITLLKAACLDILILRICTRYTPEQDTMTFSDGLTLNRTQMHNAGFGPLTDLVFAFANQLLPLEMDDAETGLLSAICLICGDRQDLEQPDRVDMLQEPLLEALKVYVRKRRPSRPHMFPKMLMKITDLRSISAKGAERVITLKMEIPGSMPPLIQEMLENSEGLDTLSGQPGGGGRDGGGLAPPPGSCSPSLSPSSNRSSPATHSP
Aryl hydrocarbon receptor (Homo sapiens), sequence (P35869 whole entry, looked up): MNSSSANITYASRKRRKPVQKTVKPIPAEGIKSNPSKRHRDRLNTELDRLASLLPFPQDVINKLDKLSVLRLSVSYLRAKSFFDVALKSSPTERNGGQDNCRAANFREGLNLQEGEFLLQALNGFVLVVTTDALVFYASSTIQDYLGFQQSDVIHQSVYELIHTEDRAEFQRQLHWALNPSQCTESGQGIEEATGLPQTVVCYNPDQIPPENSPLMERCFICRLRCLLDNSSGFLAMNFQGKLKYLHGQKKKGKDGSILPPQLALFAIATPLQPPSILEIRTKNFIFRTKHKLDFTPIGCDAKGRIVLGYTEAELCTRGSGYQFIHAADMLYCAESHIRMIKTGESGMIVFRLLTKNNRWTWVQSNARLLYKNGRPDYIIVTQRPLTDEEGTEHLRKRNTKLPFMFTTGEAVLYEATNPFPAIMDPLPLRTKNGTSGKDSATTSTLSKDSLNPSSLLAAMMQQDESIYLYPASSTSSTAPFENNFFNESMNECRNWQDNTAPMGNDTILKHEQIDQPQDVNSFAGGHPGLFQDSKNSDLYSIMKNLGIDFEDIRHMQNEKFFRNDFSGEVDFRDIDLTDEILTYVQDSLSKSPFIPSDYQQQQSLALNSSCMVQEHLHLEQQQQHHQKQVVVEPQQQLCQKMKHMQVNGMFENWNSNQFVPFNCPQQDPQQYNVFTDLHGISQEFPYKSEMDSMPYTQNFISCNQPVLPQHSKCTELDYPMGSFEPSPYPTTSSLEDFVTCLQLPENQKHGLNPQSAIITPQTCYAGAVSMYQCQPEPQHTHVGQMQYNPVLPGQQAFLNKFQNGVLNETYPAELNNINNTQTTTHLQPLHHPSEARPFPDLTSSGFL

CCCCCCC(C)Nc1ccc(Nc2ccccc2)cc1 (stereo unspecified)
active: [3] 21.8 µM | [4] 44.4 µM | [6] 28.9 µM
not listed: [10]
inactive: all other assays above

OCCc1ccccc1
not listed: [10]
inactive: all other assays above

ClC(c1ccccc1)(c1ccccc1)c1ccccc1
active: [4] 5.95 µM
not listed: [7]
inactive: all other assays above

CC1CCC(C(C)C)C(O)C1 (stereo unspecified)
not listed: [10]
inactive: all other assays above

O=C1c2ccccc2C(=O)c2c(O)ccc(O)c21
active: [3] 3.02 µM | [5] 0.296 µM
not listed: [7]
inactive: all other assays above

CCC(=O)O[C@@H]1C[C@H]2CC[C@]1(C)C2(C)C
not listed: [7]
inactive: all other assays above

CCCC(O)C(O)CO (stereo unspecified)
active: [5] 0.16 µM
not listed: [10]
inactive: all other assays above

O=C1OC[C@H](Cc2cccc(O)c2)[C@H]1Cc1cccc(O)c1
active: [4] 13.9 µM
not listed: [10]
inactive: all other assays above

COCCc1ccc(OCC(O)CNC(C)C)cc1 (stereo unspecified)
not listed: [7]
inactive: all other assays above

COCCOC(=O)c1ccccc1C(=O)OCCOC
not listed: [7]
inactive: all other assays above

CCOC(=O)[C@@H](C)Oc1ccc(Oc2nc3ccc(Cl)cc3o2)cc1
active: [4] 152 µM | [10] 156 µM
not listed: [7]
inactive: all other assays above

Cc1ncc([N+](=O)[O-])n1CCO
not listed: [10]
inactive: all other assays above

CC(C)Nc1nc(N)nc(Cl)n1
not listed: [7]
inactive: all other assays above

O=C1OC(=O)c2c(Br)c(Br)c(Br)c(Br)c21
not listed: [7]
inactive: all other assays above

O=[N+]([O-])c1ccc(O)cc1C(F)(F)F
active: [1] 48 µM | [2] 58.8 µM | [3] 100 µM | [5] 53.8 µM | [6] 71.8 µM | [7] 26.4 µM
inactive: [4] | [8] | [9]

C[Si]1(C)O[Si](C)(C)O[Si](C)(C)O1
not listed: [10]
inactive: all other assays above

CCCCC(CC)COC(=O)c1ccc(O)cc1 (stereo unspecified)
not listed: [6]
inactive: all other assays above

COCCOCCOCCO
not listed: [7]
inactive: all other assays above

CCCCC(CC)(CO)CO
not listed: [10]
inactive: all other assays above

c1ccc2[nH]cnc2c1
not listed: [7]
inactive: all other assays above

O=C1NC2NC(=O)NC2N1 (stereo unspecified)
not listed: [7] | [10]
inactive: all other assays above

CC=Cc1ccc(OC)c(OC)c1
not listed: [8]
inactive: all other assays above

CC=Cc1ccc(OCC)c(O)c1
active: [5] 11.3 µM
not listed: [7]
inactive: all other assays above

[Cl][Au]([Cl])[Cl]
active: [5] 39.8 µM | [6] 72.6 µM
not listed: [7]
inactive: all other assays above

CCCOCCO
not listed: [10]
inactive: all other assays above

CCCOC(=O)c1c(Cl)c(Cl)c(Cl)c(Cl)c1C(=O)OCCC
inactive: [2] | [5] | [7] | [8]
active: [1] 171 µM | [3] 73.6 µM | [4] 27 µM | [6] 178 µM | [9] 59.9 µM

CC/C=C\CCOC(=O)CC
not listed: [8]
inactive: all other assays above

Nc1ccc(Cl)c([N+](=O)[O-])c1
not listed: [7]
inactive: all other assays above

NCc1ccco1
not listed: [7]
inactive: all other assays above

COC(=O)C=C(C)CCC=C(C)C
not listed: [10]
inactive: all other assays above

CCOC(=O)COC(=O)c1cc(Oc2ccc(C(F)(F)F)cc2Cl)ccc1[N+](=O)[O-]
active: [4] 35.5 µM
not listed: [7]
inactive: all other assays above

Cc1cccc(Nc2ccccc2)c1
active: [4] 67.5 µM | [6] 139 µM
not listed: [7]
inactive: all other assays above

CCCCCCCCCC(=O)OC
active: [5] 74.7 µM
not listed: [10]
inactive: all other assays above

O=CN1CCOCC1
not listed: [7]
inactive: all other assays above

CC(C)CC(C)CC(O)CC(C)C (stereo unspecified)
not listed: [6]
inactive: all other assays above

CC/C=C\CC/C=C/CO
not listed: [6]
inactive: all other assays above

CC(C)CCCCCCCCCCCCCCC(=O)O
active: [8] 54.2 µM
not listed: [6]
inactive: all other assays above

BrCc1cccc(Oc2ccccc2)c1
active: [4] 159 µM | [8] 5.96 µM
not listed: [6]
inactive: all other assays above

CCCCC(CC)C(=O)OC(C)C (stereo unspecified)
not listed: [6] | [10]
inactive: all other assays above

CCCCCCCCN1CCCC1=O
active: [1] 151 µM
not listed: [6]
inactive: all other assays above

C[N+](C)(C)CCCCCC[N+](C)(C)C
not listed: [4]
inactive: all other assays above

CC(C)(N=C=O)c1cccc(C(C)(C)N=C=O)c1
not listed: [4]
inactive: all other assays above

CS(=O)(=O)OCCCCOS(C)(=O)=O
active: [5] 63.6 µM
not listed: [6] | [10]
inactive: all other assays above

CCCC[P+](CCCC)(CCCC)CCCC
not listed: [4]
inactive: all other assays above

CCO/C=C1\N=C(c2ccccc2)OC1=O
not listed: [4]
inactive: all other assays above

CC(C)C(OC(=O)c1ccccc1)C(C)(C)COC(=O)c1ccccc1 (stereo unspecified)
not listed: [6]
inactive: all other assays above

CC(C)(C)c1ccc(C(=O)O)cc1
not listed: [4]
inactive: all other assays above

CC(=O)Nc1ccc(C(=O)CCl)cc1
active: [1] 7.97 µM | [6] 56.5 µM | [7] 7.19 µM
not listed: [4]
inactive: all other assays above

CC1CC(O)CC(C)(C)C1 (stereo unspecified)
not listed: [4]
inactive: all other assays above

CN(C)c1cccc(O)c1
active: [5] 7.57 µM
not listed: [4]
inactive: all other assays above

O=C(Nc1ccc([N+](=O)[O-])cc1)Nc1ccc([N+](=O)[O-])cc1 (tested in a mixture with another compound)
active: [5] 35.1 µM
not listed: [6]
inactive: all other assays above
